# aSyn yeast inh: inhibitors of alpha-synuclein toxicity in yeast; Yeast expressing alpha-synuclein, growth rescue, BacTiter-Glo, 24 h; Potency, µM (doses to about 46.1 µM), without a hit: at the top dose growth rescue (activation), most hits filed as activators; 370,000 tested, 0.14% active; AID 652106; further: potency means the concentration at half of the fitted maximal effect; % of control where 0% means no effect; nearly all actives have a fitted effect of over 65% in size
#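 Readout is rescue of growth in alpha-synuclein-expressing yeast, so inhibitors of toxicity appear as activators. Growth after 24 hr at 30 deg C in galactose medium is quantified by luminescence.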
# LDHA block: blocks human lactate dehydrogenase A; P00338; purified LDHA, NADH/diaphorase-resazurin fluorescence; active compounds read low; activity change, % (values are at about 110 or 230 µM); 480,000 tested, 0.15% active; AID 1347041; in the data active means activity change below about -30%; inconclusive means mostly about -25% to -30%;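 further: plate controls were DMSO wells for no effect and wells without enzyme for full effect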
#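 Human LDH5 at 2 nM final in Tris HCl pH 7.4 with 0.06 mM NADH and 0.2 mM pyruvate, reacted 5 minutes at room temperature. Remaining NADH coupled via diaphorase/resazurin; resorufin fluorescence read at 0 and 20 minutes, normalized to enzyme-free and DMSO wells.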
# FUS suppressor: suppressors of FUS proteinopathy in yeast | S. cerevisiae FUS-expressing, growth rescue, OD600, 24 h | Potency, µM (highest dose often 76.6 µM), actives largely listed as activators | 390,000 tested, 0.24% active;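 further: potency means the concentration at half of the fitted maximal effect; plate controls were DMSO vehicle for no effect and reference control for full effect; nearly all actives have a fitted effect of over 55% in size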
#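 Yeast FUS proteinopathy model; galactose-induced FUS (2%), starting OD 0.005. Cpds in dilution series, 24hr, 30C, 99% humidity. Abs 600 nm growth. Pos ctrl CP55940 (top 92uM final); neg ctrl DMSO.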
# Abeta rescue: A-beta toxicity reversal in yeast | Potency, µM (highest dose often 46.1 µM), actives largely listed as activators | AID 1347071 | yeast expressing A-beta42, growth rescue, OD600, 48 h; response scale: 0% DMSO, 100% iron-clioquinol control | 410,000 tested, 0.063% active; further: potency means the concentration at half of the fitted maximal effect; nearly all actives have a fitted effect of over 55% in size
#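 Yeast A-beta toxicity model in growth medium with pinned compounds, 48 h at 30 C; growth read as absorbance at 600 nm. Normalized to FeCl3/clioquinol equimolar mix (positive) and DMSO (negative).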
# mIDH1 inhibitor: blocks human mutant IDH1 R132H enzyme; IDH1-R132H enzyme, NADPH consumption, diaphorase/resazurin fluorescence; Potency, µM (titrated, usually from 76.6 µM), for the others: at the top dose activity change, negative = inhibition, hits mostly inhibitors; 390,000 tested, 0.093% active; O75874; further: potency means the concentration at half of the fitted maximal effect; on the % scale 0 is the no-effect control and ±100 the full control effect; nearly all actives have a fitted effect of over 65% in size
# Target sequence (O75874 whole entry R132H, stated change not applied): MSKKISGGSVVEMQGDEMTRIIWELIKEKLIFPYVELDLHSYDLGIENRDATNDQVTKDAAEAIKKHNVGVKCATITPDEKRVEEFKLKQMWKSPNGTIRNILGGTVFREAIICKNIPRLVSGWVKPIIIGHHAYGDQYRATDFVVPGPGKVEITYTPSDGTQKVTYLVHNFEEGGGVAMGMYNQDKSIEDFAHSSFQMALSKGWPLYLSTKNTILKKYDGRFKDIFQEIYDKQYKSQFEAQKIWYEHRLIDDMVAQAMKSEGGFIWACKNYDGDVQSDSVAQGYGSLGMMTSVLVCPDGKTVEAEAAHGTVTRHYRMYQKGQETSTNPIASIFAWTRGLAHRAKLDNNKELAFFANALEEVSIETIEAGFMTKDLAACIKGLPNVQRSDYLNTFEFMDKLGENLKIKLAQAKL
#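 IDH1-R132H (0.5 ug/mL dispensed) in pH 7.5 Tris buffer was preincubated 30 min with compound, then given a substrate mix of 0.016 mM NADPH and 2 mM alpha-KG for 80 min at room temperature; remaining NADPH was read by diaphorase/resazurin fluorescence.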
# TDP-43 yeast inh: rescues yeast growth from TDP-43 toxicity; TDP-43 expressing yeast growth rescue, BacTiter-Glo, 24 h; Potency, µM (top dose mostly 46.1 µM), without a hit: top-dose growth rescue (activation), hits mostly activators; 410,000 tested, 1.8% active; further: potency means the concentration at half of the fitted maximal effect; % of control where 0% means no effect; nearly all actives have a fitted effect of over 50% in size
#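 Readout is BacTiter-Glo luminescence of cell growth, so inhibitors register as activators. TDP-43-expressing yeast at OD600=0.02 in galactose medium, after raffinose pregrowth to mid-log, were incubated with compound for 24 hr at 30 deg C.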
# * hit, by the source's call; i = inactive; ? = inconclusive; nt = no result given; [ ] = remark or other dose. Hits are enriched below; roughly 2% of the tested compounds scored in any of these assays. Unless noted, the call rests on the fitted dose curve; in most records, active means well fitted curve in the direction sought with a large enough effect; inconclusive means small, poorly fitted or top-dose-only effect, or another doubt; inactive means no such curve, though single readings can be large; an effect the other way counts as inactive or inconclusive.
SMILES,aSyn yeast inh,LDHA block,FUS suppressor,Abeta rescue,mIDH1 inhibitor,TDP-43 yeast inh
CCCNc1nc2c(c(=O)n(C)c(=O)n2C)n1CC,nt,10.4,nt,nt,nt,nt
COc1ccc2cc(C(=O)OC(C)C(N)=O)c(C)nc2c1 (stereo not given),nt,-31.9*,nt,nt,nt,nt
Cc1ccc2nc(N3CCN(C(=O)C4COc5ccccc5O4)CC3)sc2c1 (stereo not given),nt,1.8,i,i,-11.5%,20µM*
Cc1ccccc1S(=O)(=O)Nc1nc2ccccc2nc1N1CCOCC1,3.8%,-2.3,i,i,-1.3%,17.8µM*
Cc1oc2ncn(CC(C)C)c(=O)c2c1C(=O)NCCc1ccccc1,nt,-0.7,i,i,-9.7%,?
Cc1ccc(NC(=O)c2cccs2)cc1,-27.5%,-2.0,28.2µM*,i,4.2%,-22.7%
Cn1c(-c2ccccc2)cnc1NC(=O)NCCc1ccccc1,nt,6.6,nt,nt,nt,nt
O=S1(=O)Nc2c(cc(Cl)c3ccc(Cl)nc23)-c2ccccc21,-19.3%,-2.8,nt,nt,nt,nt
Cc1cc(C)nc(Nc2ccc(C)c([N+](=O)[O-])c2)n1,1.2%,-5.3,i,i,8.0%,20µM*
CC(C)C(Br)C(=O)Nc1ccc(Cl)c(Cl)c1 (stereo not given),nt,7.6,nt,nt,nt,nt
O=C(CSc1ncnc2nc[nH]c12)Nc1cc(Cl)ccc1Cl,nt,-37.8*,nt,nt,nt,nt
COc1ccc(/C=N/NC(=O)c2ccoc2C)cc1OC,-12.2%,-1.2,i,i,8.8%,-12.6%
Cc1ccc(-c2nc3cccnc3o2)cc1NC(=O)COc1ccc(C(C)(C)C)cc1,-10.9%,1.3,31.6µM*,i,-1.2%,?
CC(C)N=C(N)N=C(N)Nc1ccc(Cl)cc1,1.2%,-3.7,i,i,7.9%,22.2%
COc1ccc(CN(C)C(=O)CSc2nnc(COc3ccc(Cl)cc3)n2C)cc1F,nt,2.8,nt,nt,nt,nt
O=C(Cc1c(Cl)cccc1Cl)OCC(=O)N1CCc2ccccc2C1,4.8%,-0.6,nt,i,-1.9%,19.2%
NC(=O)CCS(=O)(=O)CCN1CCCC1c1cccc(F)c1 (stereo not given),nt,-2.5,nt,nt,nt,nt
N/C(=N\OC(=O)CCC1CCCC1)c1cccc([N+](=O)[O-])c1,-17.2%,-2.0,i,i,1.0%,20µM*
O=C(CCCCl)NC(=S)Nc1cc(C(F)(F)F)ccc1N1CCOCC1,0.0%,-2.0,i,?,6.0%,12.6µM*
CCOc1ccccc1NC(=O)CSc1ncc(S(=O)(=O)c2ccc(C)c(C)c2)c(N)n1,nt,3.2,31.6µM*,i,10.4%,16.9%
CC(C)C(C(=O)Nc1ccccc1)N1C(=O)c2ccccc2C1=O (stereo not given),7.9%,-0.3,i,i,7.5%,15.8µM*
O=C(OCc1csc(-c2ccccc2)n1)c1ccc(O)cc1,-7.8%,-8.6,i,i,-6.5%,10µM*
O=C(Nc1ccccc1N1CCOCC1)c1cc2c(s1)CCCCC2,-17.6%,-6.1,i,i,12.9%,7.94µM*
C[n+]1c(/C=C/c2ccc3c(c2)OCO3)ccc2ccccc21,-9.8%,-32.6*,i,i,1.1%,-11.6%[9.22 µM]
COc1ccc2c(C)cc(=S)[nH]c2c1,1.8%,-5.6,i,i,6.8%,12.6µM*
SMILES,aSyn yeast inh,LDHA block,FUS suppressor,Abeta rescue,mIDH1 inhibitor,TDP-43 yeast inh
NC(=O)C1CCCN(CCC(=O)O)C1 (stereo not given),nt,3.1,nt,nt,nt,nt
O=C(Nc1cccn(Cc2c(Cl)cccc2Cl)c1=O)C1CC1,-15.4%,4.1,i,i,12.8%,?
Nc1cc(=O)nc(SCC(=O)N(C2CCCCC2)C2CCCCC2)n1-c1ccccc1,-3.8%,-2.9,28.2µM*,i,1.6%,-14.3%
COC(=O)c1sc(Nc2ccccc2)nc1C,-13.5%,-9.7,i,i,-1.5%,12.6µM*
Cc1cc(N2CCOCC2)nc(SCc2ccc(Cl)cc2Cl)n1,-5.9%,-3.0,?,i,-2.1%,35.5µM*
Cc1ccc(S(=O)(=O)n2nccc2-c2c(-c3ccccc3)noc2C)cc1,0.8%,-6.6,i,i,-2.5%,-13.2%
O=C(CSc1ccc2c(c1)OCCO2)NCCc1ccc(Cl)cc1Cl,?,-2.4,nt,i,4.4%,11.2µM*
O=C(c1cc(=O)c2cc(F)ccc2o1)N(Cc1cccs1)c1ccccn1,nt,7.2,nt,nt,nt,nt
C/C(C/C(C)=C1/SC(=S)NC1=O)=C1\SC(=S)NC1=O,0.5%,-34.2*,i,?,-11.3%,-3.0%
CN(C)CC#CC(O)(c1ccccc1)C1(C)CCCC1 (stereo not given),nt,9.6,nt,nt,nt,nt
COc1ccc(-c2nc(-c3ccc(O)cc3O)cs2)cc1OC,0.8%,-8.9,i,i,?,17.8µM*
Clc1ccc2nnnc(-c3ccccc3)c2c1,14.1%,-0.7,i,i,4.8%,3.16µM*
O=[N+]([O-])c1ccc(/C=[N+](\[O-])CCO)o1,22.5%,6.2,i,i,-11.0%,11.2µM*
CCOC(=O)N1CCC(NC(=O)C(C)n2nc(C)c3sc4ccccc4c3c2=O)CC1 (stereo not given),nt,-5.6,nt,nt,nt,nt
CSc1cccc(NC(=O)CNc2ccccc2C(=O)NC2CC2)c1,nt,9.8,nt,nt,nt,nt
Cc1cc(Nc2ccccc2)nc(N2CCN(C(=O)Nc3cccc(Cl)c3)CC2)n1,nt,-1.5,nt,nt,nt,nt
CCn1c(CCCOc2ccc(Cl)cc2C)nnc1SCc1ccc(Cl)cc1,nt,-4.0,nt,nt,nt,nt
CCc1cc(C(=O)N2CCN(c3ccccc3OC)CC2)sc1C,2.9%,-2.6,i,i,-3.6%,12.6µM*
COc1ccc([C@H]2CC(=O)C=C(c3ccccc3OC)C2)cc1OC,8.6%,-1.1,i,i,3.0%,20µM*
CC(=O)c1cccc(-c2ccnc3c2CC(C(=O)Nc2ccc(Cl)cc2)O3)c1 (stereo not given),16.1%,-1.4,?,i,nt,16.6%
O=S(=O)(NCc1cc2cc(F)ccc2s1)c1ccc(Br)s1,nt,1.2,nt,nt,nt,nt
COc1cccc2c(=O)c3ccoc3n(C)c12,10.2%,-1.7,i,i,1.9%,0.0%
C#CCOC(=O)Nc1cccn(Cc2c(Cl)cccc2Cl)c1=O,-7.6%,-1.4,i,i,0.2%,11.2µM*
O=C1[C@@H]2CSC(c3ccc(C(F)(F)F)cc3)N2C(=O)N1c1ccccc1 (stereo not given in full),nt,-5.0,i,i,-8.8%,12.6µM*
COc1cc(/C=C(/C#N)C(=O)C(C)(C)C)cc(Cl)c1OC,nt,1.3,nt,nt,nt,nt
COc1ccccc1-n1[nH]c(CSc2nnnn2-c2ccccc2)cc1=O,nt,-8.5,nt,nt,nt,nt
CCN(Cc1nc(-c2cccc(C)c2)no1)C(=O)Nc1cccc2ccccc12,nt,0.5,nt,nt,nt,nt
CCOc1ccc(-c2nc(C#N)c(NCCCN(CC)CC)o2)cc1,nt,-1.7,nt,nt,nt,nt

# Assay outcomes: PubChem BioAssay, National Center for Advancing Translational Sciences (NCATS)
